Screening data as filed in PubChem BioAssay.
Sampled rows, rich in hits. Any-hit rate of the full collection: about 14%.
AID923: qHTS Assay for Allosteric/Competitive Inhibitors of Caspase-1: Spectroscopic Profiling in AFC Spectral Region | compound fluorescence, AFC spectral region (405/520 nm) | Potency, µM (top dose mostly 57.5 µM), without a hit: top-dose fluorescence increase, hits mostly activators | hit rate 1.1% among 75,000; also: potency is read from the fitted curve at half-maximal effect; 0% is about no effect
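Titrations up to 57 uM read every 20 sec for 3 min (405/520 nm) with 50 nM caspase 1 and 5 uM Ac-WEHD-AFC, pH 7.5 HEPES buffer. Fluorescence-vs-time intercept gave baseline, scaled against on-plate AFC standard.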
4-MU autofl: compound fluoresces in the 4-MU spectral region; compound autofluorescence, 340/450 nm, 4-MU equivalents; hits give high values; max dye-equivalent concentration, M; hit rate 11% among 59,000; AID 589; in the data active = max dye-equivalent concentration above about 10 nM; inconclusive = mostly about 1.1 nM to 9.6 nM
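Intrinsic fluorescence at 340/450 nm (ex/em) was read after 15 min at room temperature in pH 8.0, 100 mM Tris. Each compound concentration expressed as 4-MU-equivalent concentration from a six-point 4-MU standard series on each plate.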
HSD17B inh: blocks hydroxysteroid 17-beta dehydrogenase activity; hit rate 7.6% among 75,000; Potency, µM (titrated, usually from 57.1 µM), for the others: at the top dose activity change, negative = inhibition, most hits filed as inhibitors; recombinant HSD17B10, NADH fluorescence kinetic; Q99714;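 also: the protocol describes HADH2 (HSD17B10) and not the HSD17B4 of the title; potency is read from the fitted curve at half-maximal effect; % is scaled to controls: 0 for no effect and ±100 for the full control effect; nearly all actives have a fitted effect of over 70% in size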
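His-tagged E. coli-expressed HADH2 at 20 nM in 100 mM Tris-HCl pH 9.0 with 0.01 % Tween-20, preincubated 15 min with compound at room temperature. Reaction with 1 mM NAD+ and 90 uM beta-hydroxybutyryl coenzyme A; NADH fluorescence (360/450 nm) read kinetically over 4 min, last minus first point.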
HADH2 inhib: inhibitors of human HADH2 dehydrogenase; Q99714; recombinant HADH2, NADH fluorescence, beta-hydroxybutyryl-CoA; Potency, µM (doses to about 57.1 µM), for inactives: at the highest dose activity change, negative = inhibition, actives largely listed as inhibitors; hit rate 3.4% among 73,000; AID 886; also: potency is read from the fitted curve at half-maximal effect; % is scaled to controls: 0 for no effect and ±100 for the full control effect; nearly all actives have a fitted effect of over 60% in size
Target sequence (Q99714 whole entry, looked up, one chain of several): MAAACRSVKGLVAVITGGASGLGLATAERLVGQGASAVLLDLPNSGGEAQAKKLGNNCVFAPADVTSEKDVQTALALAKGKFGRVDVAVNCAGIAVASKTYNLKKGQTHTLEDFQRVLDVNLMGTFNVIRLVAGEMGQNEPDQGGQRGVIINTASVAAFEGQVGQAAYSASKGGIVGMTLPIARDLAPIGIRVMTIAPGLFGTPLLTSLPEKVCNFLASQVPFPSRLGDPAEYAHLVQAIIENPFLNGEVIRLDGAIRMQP
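NADH fluorescence (ex 360/em 450 nm) read every 30 s for 4 min; activity taken as last-minus-first time point difference. Enzyme 20 nM, NAD+ 1 mM, beta-hydroxybutyryl-CoA 90 uM, pH 9.0 Tris buffer.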
A350 autofl: A350 region autofluorescence | hit rate 11% among 59,000 | Compound autofluorescence, 340/450 nm, Alexa 350 dye-equivalents; hits give high values | max dye-equivalent concentration, M; in the data active = max dye-equivalent concentration above about 10 nM; inconclusive = mostly about 1.1 nM to 9.6 nM
CRE Fsk mod: alters forskolin-stimulated CRE reporter signaling in CHO cells; CHO CRE-bla reporter (cAMP response element driving beta-lactamase), forskolin EC10, beta-lactamase ratio; Potency, µM (top dose mostly 38.2 µM), for the others: top-dose activity change, negative = inhibition, most hits filed as activators; hit rate 2.5% among 71,000; active = well fitted activation curve with a large enough effect in the signal ratio, with a control signal flat, not every such curve was filed as active; inconclusive = small, poorly fitted or top-dose-only effect, or effect the other way, or a change in a side signal; the % refers to the signal ratio; also: potency is read from the fitted curve at half-maximal effect; % of control where 0% means no effect
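Titrated compounds plus EC10 NKH 477 on CHO CRE-bla cells, 3 h, 37 °C. CCF4, 2 h RT. Ratio 460/530 nm → AC50.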
Active calls of the source: *; i = inactive; ? = inconclusive; . = no result shown; ! = not active in a repeat; [ ] = another dose, or the depositor's remark. Unless noted, calls follow the shape of the dose curve; as a rule, active = well fitted curve in the direction sought with a large enough effect; inconclusive = small, poorly fitted or top-dose-only effect, or another doubt; inactive = no such curve, though single readings can be large; an effect the other way counts as inactive or inconclusive.

SMILES	AID923	4-MU autofl	HSD17B inh	HADH2 inhib	A350 autofl	CRE Fsk mod
CCNc1nc(NC(C)C)nc(N(C#N)Cc2ccccc2)n1	1%	i	-9%	-5%	i	15%
COc1ccc(Br)cc1C1CC(=O)N2CN(C)CSC2=C1C#N (configuration not stated)	-1%	.	?	2µM*	.	14%
c1ccc2c(c1)CCN(c1nc3cc4c(cc3s1)OCCO4)C2	0%	i	32µM*	?	i	9%
CCN(C1CCCCC1)S(=O)(=O)c1ccc(C(=O)O)cc1	1%	i	8%	3%	i	-3%
Cc1ccc(S(=O)(=O)Nc2cc(C)nn2-c2ccccc2)cc1	-1%	i	6%	4%	i	-11%
COc1ccc(-c2nnc(SCC(=O)NC(C)c3ccccc3)o2)cc1 (configuration not stated)	-1%	.	-6%	6%	.	-1%
CC(=O)Nc1ccc(-c2nc3c(C)cccc3[nH]2)cc1	0%	i	32µM*	32µM*	i	?
COc1ccccc1C(=O)Nc1ccc2c(c1)nc(CN1CCN(C(C)=O)CC1)n2C	0%	?	41%	-25%	1e-08M*	4%
CCOc1nc(C)ccc1-c1noc(-c2ccccn2)n1	1%	6.3e-08M*	25µM*	25µM*	6.2e-08M*	-5%
O=C(Nc1ccc(C(=O)Nc2ccc(C(=O)Nc3ccc(S(=O)(=O)O)c4cc(S(=O)(=O)O)cc(S(=O)(=O)O)c34)cc2)cc1)Nc1ccc(C(=O)Nc2ccc(C(=O)Nc3ccc(S(=O)(=O)O)c4cc(S(=O)(=O)O)cc(S(=O)(=O)O)c34)cc2)cc1	2%	.	1.3µM*	?	.	-7%
COc1cc2c(cc1OC)-c1cc(OCc3cccnc3)nc(=O)n1CC2	3%	9.1e-07M*	25µM*	4µM*	1.2e-06M*	4µM*
O=C(NCc1ccccc1)c1c(F)c(F)c(F)c(F)c1F	-1%	i	1%	-1%	i	?
Clc1ccc2c(c1)N(CCCN1CCCC13CCCCC3)c1ccccc1S2	0%[11.5 µM]	i	-3%[11.4 µM]	8%[11.4 µM]	i	-9%[7.6 µM]
CN(C)CCNc1ccccn1	1%[11.5 µM]	i	8%[11.4 µM]	-6%[11.4 µM]	i	9%[7.6 µM]
Nc1ccn([C@H]2O[C@H](CO)[C@@H]3[O][Sn]([c]4ccccc4)([c]4ccccc4)[O][C@H]32)c(=O)n1	-2%[11.5 µM]	i	6%[11.4 µM]	3%[11.4 µM]	i	-21%[7.6 µM]
N=C1C(c2nc3ccccc3c(=O)[nH]2)=C(O)CN1CCO	2%	?	3.2µM*	-11%	?	-2%
Cc1cc(N2CCc3ccccc32)n2ncnc2n1	10%	1.3e-08M*	?	-2%	1.6e-08M*	28%
CN(C)CCNC(=O)c1cc2c(=O)n(C)c3ccccc3c2n1C	-2%	.	?	?	.	?
CC(C)Oc1ccc2c(=O)c(-c3ccccc3)coc2c1	.	i	.	.	i	.
O=C(CN1CCc2[nH]c3ccccc3c2C1)N1CCCCC1	.	7.7e-08M*	.	.	8.9e-08M*	.
COC(=O)c1[nH]c2ccc(Cl)cc2c1NC(=O)CN1CCc2cc(OC)c(OC)cc2C1	0%	i	-24%	-4%	i	12%
COc1cc(OC)cc(-c2cc3nc4c(c(N5CCN(c6cnccn6)CC5)n3n2)CCCC4)c1	1%	1.1e-07M*	32µM*	?	1e-07M*	1.6µM*
Nc1ncnc2nc(-c3ccc(C[P+](c4ccccc4)(c4ccccc4)c4ccccc4)cc3)[nH]c12	-2%[11.5 µM]	i	-28%[11.4 µM]	4%[11.4 µM]	i	7%[7.6 µM]
CC(=O)Nc1nc(C=C(Cl)Cl)cs1	1%	?	?	25µM*	?	?
CCC1=C2CC[C@H]3C(=O)N(c4ccccc4)C(=O)[C@H]3[C@H]2[C@@]2(Cc3ccccc3)C(=NCCc3c[nH]c4ccccc34)OC(=O)N2C1=O	2%	.	25%	.	.	.
SMILES	AID923	4-MU autofl	HSD17B inh	HADH2 inhib	A350 autofl	CRE Fsk mod
CCN(CC)C(=O)CSc1nc(C)cc(-c2cccs2)c1C#N	3%	.	?	?	.	?
C[C@](N)(COP(=O)(O)O)C(=O)O	0%	.	2%	4%	.	-15%
O=C(Nc1ccccc1)N1CCC2(CC1)CCN(C(=O)c1cccc(F)c1)CC2	0%	i	5%	9%	i	-12%
O=c1c[n+]([O-])c2ccccc2n1OCc1ccccn1	6%	3.6e-08M*	?	?	3.7e-08M*	0%
COc1ccc(NC(=O)N2CCCC3(CCN(C(=O)c4cc(C(F)(F)F)cc(C(F)(F)F)c4)CC3)C2)cc1	0%	i	-4%	-2%	i	?
CS(=O)(=O)N1CCC(C(=O)N2CCc3ccccc3C2)CC1	-1%	?	-21%	3%	?	-3%
CCOc1ccccc1N1CC(O)=C(c2nc3ccccc3s2)C1=N	0%	i	?	?	i	-7%
Cc1cc2nc(-c3ccc(SCC(=O)N4CCN(C(=O)c5ccco5)CC4)nc3)[nH]c2cc1C	4%	2.3e-08M*	25µM*	?	3e-08M*	?
O=C(Nc1cc(C(=O)Nc2ccc(S(=O)(=O)O)cc2S(=O)(=O)O)cc(C(=O)Nc2ccc(S(=O)(=O)O)cc2S(=O)(=O)O)c1)Nc1cc(C(=O)Nc2ccc(S(=O)(=O)O)cc2S(=O)(=O)O)cc(C(=O)Nc2ccc(S(=O)(=O)O)cc2S(=O)(=O)O)c1	4%	1.1e-07M*	0.79µM*	1%	1.3e-07M*	-5%
CCCn1c(/N=C/c2cc(OC)ccc2O)nc2ccccc21	2%	i	13%	8%	?	-11%
O=C(O)CCn1cnc2c(=S)nc[nH]c21	4%[11.5 µM]	i	2%[11.4 µM]	-19%[11.4 µM]	i	4%[7.6 µM]
CN1[C@@H]2CC[C@H]1CC(OC(=O)[C@@H](CO)c1ccccc1)C2 (some centres not stated)	4%[25.7 µM]	5.4e-08M*!	-1%[25.6 µM]	1%	5.1e-08M*!	?
Cc1cc2nc(NC3=NCN(CCCN4CCOCC4)CN3)nc(C)c2cc1C	1%	3.1e-08M*	8%	1%	3.3e-08M*	15%
COc1ccc(CCNc2oc(COc3ccccc3)nc2C#N)cc1	.	i	.	.	i	.
COc1ccc(NC(=O)COc2ccccc2)c(OC)c1	1%	i	4%	3%	i	-11%
COc1cc2c(cc1NC(=O)c1ccco1)CCCC2	0%	.	-10%	6%[11.4 µM]	.	?
CCCN(CCC)CCCNC(=O)CS(=O)Cc1nc(-c2ccc(OC)c(OC)c2)oc1C (configuration not stated)	1%	i	25µM*	-6%	i	-19%
N#Cc1nc(-c2ccccc2F)oc1NCc1cccc2c1OCO2	0%	i	13µM*	6%	i	?
COCCCn1c(-c2ccc(OC)cc2)nc2nc3ccccc3nc21	12%	5.8e-07M*	32µM*	31%	8e-07M*	15%
COc1ccccc1CN1C(=O)CCC1(C)C(=O)NCc1cccnc1 (configuration not stated)	1%	1.2e-08M*	-1%	11%	1.3e-08M*	?
